Results reported in the supplement of paper PMC6555819.

What was measured:
Experiment in all cases: PBM binding z-score (relative to random genomic background probes); higher = stronger binding; sequences stand for … in GC…GCGATTGACAGCGTAGAATGAAGG
[1] = test system: RARb homodimer (NR concentration 270 nM)
Method in brief: (§1)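 Probes were double-stranded and carried 34-nt variable regions with direct-repeat seeds, single-nucleotide variants, half-site ablations and random human genomic background sequences, printed on custom Agilent 4×180K protein-binding microarrays. Arrays were incubated 1 h with ligand-free nuclear receptor dimers in PBS pH 7.4, 2% milk, 0.02% Triton X-100, 1 mM DTT, 0.2 mg/mL BSA and 0.4 mg/ml salmon testes DNA. Antibodies against each partner (one per run) detected binding, and scanned fluorescence was regression-normalized. Binding z-scores use the random background probes as reference.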

[2] = test system: RARg:RXRa (NR concentration 270 nM, RXRa partner concentration 90 nM)
Method in brief: as §1

[3] = test system: RARg homodimer (NR concentration 270 nM)
Method in brief: as §1

[4] = test system: RXRa DBDmut IVT, anti-RXR (DBD mutation: RXRa K156A/R161A, NR concentration 90 nM)
Method in brief: as §1

[5] = test system: RXRa homodimer (NR concentration 180 nM)
Method in brief: as §1

[6] = test system: THRa:RXRa (NR concentration 90 nM, RXRa partner concentration 90 nM)
Method in brief: as §1

[7] = test system: THRa homodimer (NR concentration 90 nM)
Method in brief: as §1

[8] = test system: VDR homodimer (NR concentration 270 nM)
Method in brief: as §1

Sequence | PBM binding z-score [1] | PBM binding z-score [2] | PBM binding z-score [3] | PBM binding z-score [4] | PBM binding z-score [5] | PBM binding z-score [6] | PBM binding z-score [7] | PBM binding z-score [8]
AGAATGAGGTTATACGTAGATAAGGGAAGAAAGT | 0.654 | 1.77 | 1.26 | 1.23 | 2.29 | 2.11 | 0.472 | 0.781
TTACCAATGTGAGCTGAGGTCGTTGATCCAACTC | 0.861 | 0.247 | -0.299 | 0.122 | 0.752 | 3.25 | 1.54 | 2.7
TCTTGTACATCAAGCAGGTTAAGAAAGCCTGAGT | 0.323 | 0.395 | 0.0243 | 0.896 | 0.677 | 0.334 | -0.0584 | 0.438
CCTAGCTGGCCAGGGTCACTCAAGCATTTCGCTT | 2.33 | 3.05 | 2.03 | 0.326 | 3.3 | 2.88 | 0.857 | 0.994
TCTTGTATATCAGCAGGTTAAGAAAGCTGGCCAA | 0.756 | 0.511 | 0.266 | 1.05 | 0.75 | 0.759 | 0.0914 | 0.143
TCTATTAGTTGCAGGGCAACCGACGAGTCCGTTT | 0.506 | 0.104 | 0.0745 | 1.28 | 0.296 | 0.323 | 0.293 | 1.45
TAGCCTAGGTCATTGGGCCGGTATAGTACGCATC | 2.86 | 3.58 | 4.08 | 0.933 | 2.62 | 2.67 | 0.961 | 1.35
ATATGTAGGTTCTCGGGTCATTCAGTTTGCGCAT | 2.61 | 2.47 | 1.7 | 2.28 | 2.88 | 3.46 | 3.29 | 4.65
GCGACTGGGGCAAAGCAGGTTACCTTAAGGTTGG | 0.957 | 0.509 | 0.229 | -0.0758 | 0.238 | 3.21 | 1.82 | -0.116
AGAATGAGGTTGCCAAAGATCAGGGAAACGCTTG | -0.195 | 0.266 | 0.336 | 0.261 | 0.9 | 0.855 | -0.384 | -0.0161
TAGCCTAGGTCAATGGGCCAGTATAGTACGCATC | 3.07 | 3.64 | 4.52 | 0.537 | 2.12 | 2.16 | 0.256 | 0.391
ATCGAAAGGTCGTGAGCTGAGTATACAGAAAGGC | 2.17 | 4.41 | 3.74 | 0.921 | 5.11 | 2.31 | -0.456 | 0.299
TATACAGGCTCAAAGGCCAGAGTACGAATGTCGA | 0.737 | 0.637 | 0.897 | -0.662 | 0.521 | -0.176 | -0.638 | 0.383
ACTATCAGTTGAGACGAGGGCAACCGATAGGTTG | 1.12 | 0.732 | 0.78 | 0.39 | 0.625 | 2.59 | 0.179 | 0.822
CCTATTAGTTGACCATAAGGGCAACAGAAGCTCG | 1.77 | 1.46 | 1.16 | 0.685 | 0.825 | 1.76 | 1.15 | 0.832
TCTTGTAGATCAATAGAGTTTAAGAAAGTGCGCT | 0.231 | 0.0376 | 0.187 | 0.774 | 0.274 | 0.289 | -0.976 | 0.914
TCGAGTAGGTTACCCATGGGGCATTCAGCTTTCT | 0.802 | 1.61 | 0.414 | 0.106 | 0.689 | 0.2 | -0.507 | -0.557
AATACAGGTTCACTAGGCCAGAGTAGGTACGAAT | 1.25 | 1.84 | 1.4 | 4.16 | 2.15 | 1.12 | 0.232 | 4.64
TCTAGCAGGCCAGAGGGACACTCAAGAGGTACGG | 0.146 | -0.0485 | 0.179 | -0.19 | 0.112 | -0.54 | -0.905 | -0.834
TCTTCTAGGTCAACGATGGTCAGCTAATCTGCTA | 3.76 | 4.37 | 5.58 | 1.9 | 3.09 | 3.55 | 2.17 | 0.674
TCTGGTTGGTCAAAGGTCACACACTCGAAATGCG | 4.94 | 7.36 | 6.25 | 1.79 | 8.3 | 4.07 | 2.65 | 3.34
TCATATAGGTAAATACTAGGTGAAAGTCCGATCT | 0.493 | 0.573 | 0.709 | 1.89 | 1 | 1.49 | 0.718 | 0.521
TCTTGTAGATCCAGCAGGTTAAGAAAGCCTGAGT | -0.0215 | -0.196 | -0.399 | 0.513 | 0.171 | 0.192 | -0.236 | -0.224
CCTGCTATGTCATGGTCAGCTAATCTACAGTATG | 0.419 | 0.518 | 0.62 | 0.877 | 0.209 | -0.0552 | -0.368 | -0.566
TCGAGTCGGTTACCAATGGGGCATTCAGCTTTCT | 0.134 | -0.35 | -0.367 | 0.329 | -0.284 | -0.43 | -0.423 | -0.105
ACTATTAGTGGAGACGAGGGCAACCGATAGGTTG | 0.803 | 0.333 | 0.653 | 0.323 | 0.276 | 1.45 | -0.218 | 0.427
